# Experimental data as given in article PMC7862700, “An all-to-all approach to the identification of sequence-specific readers for epigenetic DNA modifications on cytosine”.
# Legend:
# Test in all cases: DAPPL (digital affinity profiling via proximity ligation, sequencing); 10 mM Tris-HCl pH 7.5, 50 mM NaCl, 1 mM DTT, 4% glycerol, room temperature, 30 min; GST-TFs on glutathione beads, 16-mer random dsDNA library, 0.1% formaldehyde crosslink after washing; high values mean tight binding
# Details in all cases: protein: recombinant; tags: N-terminal GST; dsDNA, one strand shown
# FEV = target: T1, FEV (Homo sapiens, UniProt Q99581 1-238)
# T1 sequence: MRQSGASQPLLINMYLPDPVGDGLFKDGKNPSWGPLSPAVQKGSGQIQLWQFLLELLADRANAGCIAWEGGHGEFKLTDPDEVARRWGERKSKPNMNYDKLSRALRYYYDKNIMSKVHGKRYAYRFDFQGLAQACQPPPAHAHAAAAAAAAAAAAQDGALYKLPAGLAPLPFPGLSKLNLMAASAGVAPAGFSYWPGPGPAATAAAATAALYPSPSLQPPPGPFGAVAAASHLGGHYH
# Procedure, shortened: (§1)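 Binding signal is given per hexamer as its read frequency for a factor divided by its frequency in the tag-only sample. GST-fused human transcription factors were expressed in yeast, captured on glutathione beads, barcoded with DNA and pooled with that sample, then incubated with 200 nmole of a 16-mer random double-stranded DNA library in Tris/NaCl/DTT/glycerol buffer for 30 min at room temperature. The pools were then washed, crosslinked, proximity-ligated, amplified by PCR and sequenced on an Illumina NextSeq500.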
# ETV5 = ETV5 (Homo sapiens, UniProt P41161 1-510)
# Chain of ETV5 (P41161 whole entry): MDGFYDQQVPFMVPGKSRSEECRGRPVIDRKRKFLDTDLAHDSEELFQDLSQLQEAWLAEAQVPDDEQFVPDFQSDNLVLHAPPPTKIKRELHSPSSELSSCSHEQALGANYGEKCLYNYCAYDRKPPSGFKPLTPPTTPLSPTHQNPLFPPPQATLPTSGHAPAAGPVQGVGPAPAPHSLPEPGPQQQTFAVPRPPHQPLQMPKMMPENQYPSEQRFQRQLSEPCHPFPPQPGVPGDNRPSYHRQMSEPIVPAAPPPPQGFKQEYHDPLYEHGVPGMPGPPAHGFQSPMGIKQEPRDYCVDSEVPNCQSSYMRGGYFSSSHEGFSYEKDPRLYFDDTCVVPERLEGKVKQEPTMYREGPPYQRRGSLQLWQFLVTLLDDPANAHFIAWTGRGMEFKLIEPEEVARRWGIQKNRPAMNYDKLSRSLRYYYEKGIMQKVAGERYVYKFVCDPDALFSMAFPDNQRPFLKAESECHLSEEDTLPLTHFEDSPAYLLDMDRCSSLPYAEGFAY
# Procedure, shortened: as §1
# SPIC = target: T2, SPIC (Homo sapiens, UniProt Q8N5J4 1-248)
# T2 sequence: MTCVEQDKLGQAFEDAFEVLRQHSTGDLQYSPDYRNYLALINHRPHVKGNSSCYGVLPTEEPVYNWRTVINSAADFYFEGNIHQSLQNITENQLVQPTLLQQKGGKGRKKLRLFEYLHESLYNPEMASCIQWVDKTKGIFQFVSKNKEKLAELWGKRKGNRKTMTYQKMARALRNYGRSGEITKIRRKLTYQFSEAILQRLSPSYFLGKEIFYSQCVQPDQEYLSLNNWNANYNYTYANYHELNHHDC
# Procedure, shortened: as §1
# ELF4 = ELF4 (Homo sapiens, UniProt Q99607 1-663)
# Chain of ELF4 (Q99607 whole entry): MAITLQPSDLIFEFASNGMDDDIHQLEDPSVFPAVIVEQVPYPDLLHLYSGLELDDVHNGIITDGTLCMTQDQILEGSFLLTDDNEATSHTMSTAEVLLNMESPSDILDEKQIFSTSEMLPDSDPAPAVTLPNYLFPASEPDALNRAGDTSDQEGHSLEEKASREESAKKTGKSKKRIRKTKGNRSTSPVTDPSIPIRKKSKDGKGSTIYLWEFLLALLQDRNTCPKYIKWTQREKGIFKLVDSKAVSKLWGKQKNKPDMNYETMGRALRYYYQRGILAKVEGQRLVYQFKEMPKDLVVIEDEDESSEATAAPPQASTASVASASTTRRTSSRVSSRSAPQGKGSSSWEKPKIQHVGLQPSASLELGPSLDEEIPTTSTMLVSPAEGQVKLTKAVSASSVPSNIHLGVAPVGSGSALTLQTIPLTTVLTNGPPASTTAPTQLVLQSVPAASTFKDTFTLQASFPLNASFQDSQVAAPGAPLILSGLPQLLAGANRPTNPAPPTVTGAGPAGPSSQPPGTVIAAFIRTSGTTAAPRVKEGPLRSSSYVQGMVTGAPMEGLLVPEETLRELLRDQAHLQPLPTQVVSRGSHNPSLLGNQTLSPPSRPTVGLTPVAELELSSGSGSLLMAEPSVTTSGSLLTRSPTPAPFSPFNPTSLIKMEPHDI
# Procedure, shortened: as §1
# ELK4 = target: T3, ELK4 (Homo sapiens, UniProt P28324-2 1-405)
# T3 sequence: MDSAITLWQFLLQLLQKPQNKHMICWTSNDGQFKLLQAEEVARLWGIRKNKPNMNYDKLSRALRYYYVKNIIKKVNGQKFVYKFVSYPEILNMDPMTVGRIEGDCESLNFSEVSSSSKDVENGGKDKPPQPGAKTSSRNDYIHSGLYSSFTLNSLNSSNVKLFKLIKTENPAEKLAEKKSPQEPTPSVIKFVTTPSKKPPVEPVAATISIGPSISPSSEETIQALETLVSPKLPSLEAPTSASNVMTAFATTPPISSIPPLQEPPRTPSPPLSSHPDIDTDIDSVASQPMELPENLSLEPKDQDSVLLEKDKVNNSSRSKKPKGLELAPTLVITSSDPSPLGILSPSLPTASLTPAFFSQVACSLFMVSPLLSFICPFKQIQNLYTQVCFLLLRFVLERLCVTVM
# Procedure, shortened: as §1
# ETV2 = target: T4, ETV2 (Homo sapiens, UniProt O00321 1-342)
# T4 sequence: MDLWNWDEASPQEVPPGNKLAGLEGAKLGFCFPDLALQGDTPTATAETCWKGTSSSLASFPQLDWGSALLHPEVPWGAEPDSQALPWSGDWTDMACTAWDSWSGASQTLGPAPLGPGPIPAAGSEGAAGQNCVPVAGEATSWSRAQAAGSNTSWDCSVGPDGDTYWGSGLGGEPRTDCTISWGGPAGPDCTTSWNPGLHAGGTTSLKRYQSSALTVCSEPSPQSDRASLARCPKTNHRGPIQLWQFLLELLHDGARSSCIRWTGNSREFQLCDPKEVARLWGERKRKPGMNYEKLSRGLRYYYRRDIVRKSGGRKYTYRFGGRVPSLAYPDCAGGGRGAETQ
# Procedure, shortened: as §1
# ELF3 = target: T5, ELF3 (Homo sapiens, UniProt P78545 1-371)
# T5 sequence: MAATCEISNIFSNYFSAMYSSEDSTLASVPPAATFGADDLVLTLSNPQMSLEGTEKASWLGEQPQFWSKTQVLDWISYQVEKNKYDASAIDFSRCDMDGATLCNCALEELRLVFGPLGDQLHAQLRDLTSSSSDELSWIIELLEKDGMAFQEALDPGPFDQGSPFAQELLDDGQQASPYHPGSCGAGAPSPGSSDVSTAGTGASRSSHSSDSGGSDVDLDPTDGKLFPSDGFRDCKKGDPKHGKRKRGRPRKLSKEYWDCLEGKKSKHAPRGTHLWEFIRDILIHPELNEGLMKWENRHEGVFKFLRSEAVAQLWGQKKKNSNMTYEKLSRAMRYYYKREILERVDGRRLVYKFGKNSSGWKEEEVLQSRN
# Procedure, shortened: as §1
# ETV1 = ETV1 (Homo sapiens, UniProt P50549 1-477)
# Chain of ETV1 (P50549 whole entry): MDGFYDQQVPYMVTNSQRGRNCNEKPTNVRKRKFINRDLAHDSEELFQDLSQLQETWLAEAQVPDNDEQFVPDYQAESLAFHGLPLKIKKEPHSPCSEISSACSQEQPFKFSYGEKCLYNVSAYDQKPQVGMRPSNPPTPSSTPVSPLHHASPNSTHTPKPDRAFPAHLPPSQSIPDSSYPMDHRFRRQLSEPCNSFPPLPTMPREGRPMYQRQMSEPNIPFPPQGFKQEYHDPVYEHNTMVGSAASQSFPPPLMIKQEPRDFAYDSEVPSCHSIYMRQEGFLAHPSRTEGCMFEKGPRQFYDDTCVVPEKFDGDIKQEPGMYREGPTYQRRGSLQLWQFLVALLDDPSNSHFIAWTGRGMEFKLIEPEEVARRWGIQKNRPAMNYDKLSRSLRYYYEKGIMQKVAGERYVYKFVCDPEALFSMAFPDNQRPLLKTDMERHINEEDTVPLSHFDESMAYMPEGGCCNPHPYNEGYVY
# Procedure, shortened: as §1
# ERF = target: T6, ERF (Homo sapiens, UniProt P50548 1-548)
# T6 sequence: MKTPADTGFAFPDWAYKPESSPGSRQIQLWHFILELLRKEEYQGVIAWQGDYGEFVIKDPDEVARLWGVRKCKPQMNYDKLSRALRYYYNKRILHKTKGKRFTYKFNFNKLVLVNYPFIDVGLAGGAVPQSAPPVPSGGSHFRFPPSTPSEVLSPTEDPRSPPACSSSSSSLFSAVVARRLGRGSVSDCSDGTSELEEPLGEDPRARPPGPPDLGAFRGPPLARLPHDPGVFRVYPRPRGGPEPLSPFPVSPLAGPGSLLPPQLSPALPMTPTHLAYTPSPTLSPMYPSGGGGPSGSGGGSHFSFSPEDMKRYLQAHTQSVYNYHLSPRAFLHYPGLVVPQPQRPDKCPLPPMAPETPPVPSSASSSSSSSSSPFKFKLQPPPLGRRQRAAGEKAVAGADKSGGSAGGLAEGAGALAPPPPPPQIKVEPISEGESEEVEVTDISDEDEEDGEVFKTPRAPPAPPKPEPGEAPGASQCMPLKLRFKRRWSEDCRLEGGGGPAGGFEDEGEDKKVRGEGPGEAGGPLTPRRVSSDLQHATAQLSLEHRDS
# Procedure, shortened: as §1
# ETV3L = target: T7, ETV3L (Homo sapiens, UniProt Q6ZN32 1-361)
# T7 sequence: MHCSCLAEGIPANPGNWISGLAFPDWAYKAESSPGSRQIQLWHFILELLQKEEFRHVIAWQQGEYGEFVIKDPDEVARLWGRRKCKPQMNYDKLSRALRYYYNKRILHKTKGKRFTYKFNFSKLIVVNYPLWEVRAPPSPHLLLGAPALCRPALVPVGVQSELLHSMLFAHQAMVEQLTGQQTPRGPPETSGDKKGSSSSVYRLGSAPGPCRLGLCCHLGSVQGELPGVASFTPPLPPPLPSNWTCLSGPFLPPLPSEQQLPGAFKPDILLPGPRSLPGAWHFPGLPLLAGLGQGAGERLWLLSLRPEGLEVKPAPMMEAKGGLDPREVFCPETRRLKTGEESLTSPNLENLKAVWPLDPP
# Procedure, shortened: as §1
# ETS2 = target: T8, ETS2 (Homo sapiens, UniProt P15036 1-469)
# T8 sequence: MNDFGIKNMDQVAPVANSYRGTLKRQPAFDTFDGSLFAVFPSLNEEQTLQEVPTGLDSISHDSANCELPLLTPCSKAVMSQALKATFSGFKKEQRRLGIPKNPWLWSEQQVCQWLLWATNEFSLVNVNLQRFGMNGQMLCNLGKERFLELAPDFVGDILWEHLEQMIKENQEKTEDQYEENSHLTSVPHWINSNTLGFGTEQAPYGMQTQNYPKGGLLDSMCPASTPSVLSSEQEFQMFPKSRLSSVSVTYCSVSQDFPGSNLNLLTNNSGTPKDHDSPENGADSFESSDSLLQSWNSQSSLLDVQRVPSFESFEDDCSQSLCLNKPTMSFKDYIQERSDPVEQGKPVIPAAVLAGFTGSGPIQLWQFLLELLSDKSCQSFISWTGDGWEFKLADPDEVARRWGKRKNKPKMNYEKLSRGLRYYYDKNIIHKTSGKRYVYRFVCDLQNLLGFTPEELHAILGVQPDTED
# Procedure, shortened: as §1
# SPDEF = target: T9, SPDEF (Homo sapiens, UniProt O95238 1-335)
# T9 sequence: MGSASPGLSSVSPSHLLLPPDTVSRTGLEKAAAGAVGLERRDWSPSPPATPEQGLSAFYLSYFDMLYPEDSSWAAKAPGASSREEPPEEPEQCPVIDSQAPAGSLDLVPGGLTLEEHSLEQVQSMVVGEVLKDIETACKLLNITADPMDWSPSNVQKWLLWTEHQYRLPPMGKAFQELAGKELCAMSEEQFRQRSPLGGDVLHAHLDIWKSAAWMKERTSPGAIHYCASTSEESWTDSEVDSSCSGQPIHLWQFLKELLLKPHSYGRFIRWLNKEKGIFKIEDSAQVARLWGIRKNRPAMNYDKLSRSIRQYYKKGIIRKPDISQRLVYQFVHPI
# Procedure, shortened: as §1
# ETV7 = target: T10, ETV7 (Homo sapiens, UniProt Q9Y603 1-341)
# T10 sequence: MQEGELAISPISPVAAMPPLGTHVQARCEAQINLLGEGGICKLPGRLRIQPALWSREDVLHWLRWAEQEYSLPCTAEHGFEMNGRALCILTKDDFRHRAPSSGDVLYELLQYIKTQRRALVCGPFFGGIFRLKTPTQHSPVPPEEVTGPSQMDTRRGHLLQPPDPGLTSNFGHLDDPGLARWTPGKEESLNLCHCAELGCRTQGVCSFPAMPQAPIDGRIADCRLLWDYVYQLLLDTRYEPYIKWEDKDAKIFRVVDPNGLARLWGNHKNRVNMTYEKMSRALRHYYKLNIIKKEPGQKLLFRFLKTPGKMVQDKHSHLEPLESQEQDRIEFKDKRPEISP
# Procedure, shortened: as §1
# ELF5 = target: T11, ELF5 (Homo sapiens, UniProt Q9UKW6-2 1-255)
# T11 sequence: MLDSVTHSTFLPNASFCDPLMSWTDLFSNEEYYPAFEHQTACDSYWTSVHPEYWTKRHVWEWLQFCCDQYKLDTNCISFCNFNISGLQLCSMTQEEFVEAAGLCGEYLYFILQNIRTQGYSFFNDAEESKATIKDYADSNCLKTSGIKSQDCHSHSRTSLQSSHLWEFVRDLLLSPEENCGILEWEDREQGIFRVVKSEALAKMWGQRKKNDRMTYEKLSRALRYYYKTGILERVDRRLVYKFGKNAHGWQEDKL
# Procedure, shortened: as §1
# ETV3 = target: T12, ETV3 (Homo sapiens, UniProt P41162-2 1-143)
# T12 sequence: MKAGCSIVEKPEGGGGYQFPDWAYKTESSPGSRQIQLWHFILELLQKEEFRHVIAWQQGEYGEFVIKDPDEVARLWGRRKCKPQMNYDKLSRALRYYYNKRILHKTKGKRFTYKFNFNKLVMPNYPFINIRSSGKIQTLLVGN
# Procedure, shortened: as §1
# ETV6 = ETV6 (Homo sapiens, UniProt P41212 1-452)
# Chain of ETV6 (P41212 whole entry): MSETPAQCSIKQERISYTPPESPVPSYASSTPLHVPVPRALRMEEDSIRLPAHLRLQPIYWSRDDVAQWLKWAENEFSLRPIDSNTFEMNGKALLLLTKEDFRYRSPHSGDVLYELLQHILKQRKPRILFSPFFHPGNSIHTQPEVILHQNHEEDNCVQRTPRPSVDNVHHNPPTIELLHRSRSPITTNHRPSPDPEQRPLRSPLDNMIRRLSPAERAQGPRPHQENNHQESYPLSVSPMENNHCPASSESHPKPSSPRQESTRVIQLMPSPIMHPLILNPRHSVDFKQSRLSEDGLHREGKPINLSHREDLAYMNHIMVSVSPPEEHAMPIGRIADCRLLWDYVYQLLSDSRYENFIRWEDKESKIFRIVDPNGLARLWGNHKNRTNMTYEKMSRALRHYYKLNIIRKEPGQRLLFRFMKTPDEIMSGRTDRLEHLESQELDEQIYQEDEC
# Procedure, shortened: as §1
sequence,measurement,setting,value
CACACA,binding signal,FEV,"1.18 fold enrichment (6-mer frequency, TF over GST control)"
same,binding signal,ETV5,"1.16 fold enrichment (6-mer frequency, TF over GST control)"
same,binding signal,SPIC,"1.07 fold enrichment (6-mer frequency, TF over GST control)"
same,binding signal,ELF4,"1.16 fold enrichment (6-mer frequency, TF over GST control)"
same,binding signal,ELK4,"1.1 fold enrichment (6-mer frequency, TF over GST control)"
same,binding signal,ETV2,"1.23 fold enrichment (6-mer frequency, TF over GST control)"
same,binding signal,ELF3,"1.09 fold enrichment (6-mer frequency, TF over GST control)"
same,binding signal,ETV1,"1.06 fold enrichment (6-mer frequency, TF over GST control)"
same,binding signal,ERF,"1.16 fold enrichment (6-mer frequency, TF over GST control)"
same,binding signal,ETV3L,"1.22 fold enrichment (6-mer frequency, TF over GST control)"
same,binding signal,ETS2,"1.14 fold enrichment (6-mer frequency, TF over GST control)"
same,binding signal,SPDEF,"1.07 fold enrichment (6-mer frequency, TF over GST control)"
same,binding signal,ETV7,"1.1 fold enrichment (6-mer frequency, TF over GST control)"
same,binding signal,ELF5,"1.06 fold enrichment (6-mer frequency, TF over GST control)"
same,binding signal,ETV3,"1.1 fold enrichment (6-mer frequency, TF over GST control)"
same,binding signal,ETV6,"1.18 fold enrichment (6-mer frequency, TF over GST control)"
